Assay results: PubChem BioAssay AID1053188 (Broad Institute, 2014)
Several values for one entry are separate records, joined by “and”; a condition that tells them apart may be missing. Identical values can stand only once. Screen size: about 83,000 compounds; about 780 (0.94%) were called active.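 How the source made its calls: active means mean inhibition of at least 50% with a set share of replicates also reaching that level; inconclusive means no clear call, values can overlap the other calls; inactive means the rest.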 Shown is part of a subset that was picked to be rich in actives.

assay: inhibitors of CD40-induced NF-kB signaling, primary screen, BL2 cells, luciferase reporter, single point (AID 1053188); details: CD40L-induced, 4 h, at 10 µM, stronger effect = higher value;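 further: 0% = neutral control wells and 100% = IKK inhibitor VII at 50 µM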

| SMILES | inhibition |
| --- | --- |
| CC(=O)OC1C2(CC3N4C(=O)C5(CO)SSC4(CC31O)C(=O)N5C)OC(C)C(C)(C)C2=O (stereo not given) | 107% (active) |
| c1ccc(CC2CCCCN2)cc1 (stereo not given) | -1.33% (inactive) |
| CC(=O)N1C[C@@H]2C(c3ccc(Br)cc3)[C@H](C1)N2C (stereo not given in full) | -3.1% (inactive) and 2.67% (inactive) |
| Cc1nn(-c2ccccc2)c(C)c1NC(=O)COC(=O)Cc1ccccc1 | 3.56% (inactive) |
| Cc1ccc(C(C)C)c(OCC(=O)N2CCN(CC(=O)N3CCOCC3)CC2)c1 | -7.63% (inactive) |
| Cc1nc2ccc(N3CCN(C)CC3)cc2nc1C | -20.7% (inactive) |
| CCOC(=O)C1(CCc2ccccc2)CCN(Cc2ccco2)CC1 | 11.2% (inactive) |
| N=c1ccccn1Cc1ccccc1 | 5.42% (inactive) |
| CCC(C)(O)C(=O)OC1C(=O)OC2CC3C(C)=CC(=O)C(O)C3(C)C3C4(O)OCC23C1C(C)C4O (stereo not given) | 107% (active) |
| Cc1cc(C(=O)OCC(=O)Nc2c(F)cccc2F)c(C)n1C1CC1 | -11.1% (inactive) |
